Hits are enriched below; roughly 14% of the tested compounds scored in any of these assays.
LmPK inhibitor = inhibitors of Leishmania mexicana pyruvate kinase; Q27686; purified LmPK, Kinase-Glo ATP luminescence, 1 h; Potency, µM (series often up to 57.5 µM), most hits filed as inhibitors; 290,000 compounds, 0.37% hits; AID 1721
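0.1 nM LmPK, 0.5 mM PEP, 0.1 mM ADP; 50 mM imidazole pH 7.2, 7 mM MgCl2, 50 mM KCl; 1 h RT. Kinase-Glo luminescence readout, normalized to no-enzyme (full inhibition) and uninhibited wells.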
NS1 function inh = blocks influenza NS1 protein function. Potency, µM (top dose mostly 46.1 µM). 270,000 compounds, 0.4% hits. AID 2326; calls by dose curve; further: actives are rising curves; nearly all actives have a fitted effect of over 50% in size
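A cell-based growth assay was used: compounds that relieve NS1-induced slow growth of budding yeast raise OD600. Assay medium was yeast nitrogen base with ammonium sulphate and -URA supplement, pH 6.0, with 2% galactose.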
Shiga inhibitor = blocks Shiga toxin action in Vero cells; inhibition, % at 38.7 µM; Vero cells, Shiga toxin protein synthesis inhibition reporter; 290,000 compounds, 9.2% hits; in the data active means inhibition mostly above about 28%, no sharp cut-off; inactive means mostly below about 43%
FBPA Giardia inh = Giardia lamblia aldolase inhibition | A8B2U2 | purified Giardia FBPA | Potency, µM (top dose mostly 59.6 µM), most hits filed as inhibitors | 290,000 compounds, 0.71% hits | AID 2451; further: nearly all actives have a fitted effect of over 55% in size
Target sequence (A8B2U2 whole entry, looked up): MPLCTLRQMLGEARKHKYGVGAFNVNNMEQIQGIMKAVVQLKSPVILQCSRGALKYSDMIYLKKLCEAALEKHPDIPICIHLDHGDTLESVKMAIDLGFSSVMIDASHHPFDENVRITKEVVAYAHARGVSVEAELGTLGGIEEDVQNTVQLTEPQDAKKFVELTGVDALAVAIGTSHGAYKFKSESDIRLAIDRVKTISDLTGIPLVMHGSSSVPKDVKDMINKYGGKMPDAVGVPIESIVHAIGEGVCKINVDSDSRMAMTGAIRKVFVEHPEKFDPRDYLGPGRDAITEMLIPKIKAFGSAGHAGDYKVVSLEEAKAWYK
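Giardia FBPA (40 nM reagent) was preincubated 10 min at RT with compound (up to 57.5 uM final), then substrate plus GAPDH/TPI/NAD/arsenate coupling system with diaphorase/resazurin was added; resorufin fluorescence (525/598 nm) was read after 20 min.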
Cycloheximide cs = counter-screen hit for Shiga toxin inhibitors, cycloheximide; cell reporter, cycloheximide protein synthesis inhibition counterscreen; max response, %; 300,000 compounds, 12% hits; in the data active means max response mostly above about 13%, no sharp cut-off; inactive means mostly below about 14%; further: read at 38.3 µM for the half of the compounds with a filed dose
Large screens that a line does not name were inactive. Unless noted, the call rests on the fitted dose curve; in most records, active means well fitted curve in the direction sought with a large enough effect; inconclusive means small, poorly fitted or top-dose-only effect, or another doubt; inactive means no such curve, though single readings can be large; an effect the other way counts as inactive or inconclusive.

CN(C)S(=O)(=O)c1cccc(NC(=O)c2ccc(COc3ccccc3)cc2)c1	none
O=C(Nc1ccc(Nc2ccc3c(c2)C(=O)c2ccccc2C3=O)c2c1C(=O)c1ccccc1C2=O)c1ccccc1	none (no result: LmPK inhibitor, Shiga inhibitor, FBPA Giardia inh, Cycloheximide cs)
CN(Cc1ccccc1)C(=O)c1[nH]cnc1C(=O)NCC(=O)OCc1ccccc1	none
Cn1c(=Nc2ccc(N3CCOCC3)cc2)ccc2ccccc21	none
Cc1c(Br)c(C(F)(F)F)nn1CC(=O)NCCCn1ccnc1	none
COc1ccc(Cl)cc1NC(=O)C/C(C)=N/NC(=O)C(=O)NCc1ccccc1	none
O=[N+]([O-])c1ccccc1CNc1ccc(F)c(Cl)c1	none
CCc1ccc(OCc2nc(-c3ccccn3)no2)c(Br)c1	LmPK inhibitor inconclusive, Cycloheximide cs 29
CO[C@H]1O[C@H](C)[C@@H](O)C[C@H]1NC(=O)OCc1ccccc1	FBPA Giardia inh inconclusive
O=C(OCC(=O)N1CCOCC1)c1cccc(F)c1	Shiga inhibitor 93.6, Cycloheximide cs 47.9
COc1ccc(C(=O)N/C(=C\c2cn(S(=O)(=O)N(C)C)c3ccccc23)C(=O)N2CCN(C)CC2)cc1	none
CCCc1ccc(C(=O)NNc2cccc(C)c2)cc1	Shiga inhibitor 46, Cycloheximide cs 29
Nc1ccccc1C(=O)N/N=C1/C2CN3CCN(C2)CC1(Cc1ccccc1)C3	none (no result: NS1 function inh)
O=C(c1cccc(Cl)c1)N1CCCC(C(=O)N2CCN(c3ccccc3)CC2)C1 (centres undefined)	Shiga inhibitor 50, Cycloheximide cs 24
COc1ccc(OCc2nc(N)nc(Nc3cccc(C)c3C)n2)cc1	none
Cn1c(C(=O)Nc2ccccc2)cc2sccc21	Cycloheximide cs 26.0
O=C(COc1ccc(Cl)cc1Cl)NCc1ccco1	Shiga inhibitor 126, Cycloheximide cs 29
COc1ccc(-n2nc3ccc(NC(=O)c4c(OC)cccc4OC)cc3n2)cc1	Cycloheximide cs 36 (no result: LmPK inhibitor, NS1 function inh, FBPA Giardia inh)
Clc1ccc(OCCN2CCCCC2)cc1Cl	none
COc1ccc2c(c1OC)C(=O)N(c1ccc(F)cc1)C2	Shiga inhibitor 65.2, Cycloheximide cs 35.8
O=C(O)CCn1cnc2c(=S)nc[nH]c21	none (no result: LmPK inhibitor, Shiga inhibitor, FBPA Giardia inh, Cycloheximide cs)
Cn1cccc1/C=C1\SC(=Nc2ccccc2)NC1=O	Shiga inhibitor 85.4, Cycloheximide cs 44.3
Clc1ccc(OCCN2CCOCC2)cc1Cl	Shiga inhibitor 70
COCC1CCN(C(=O)c2cc(COc3ccc4ncccc4c3)on2)CC1	none
Fc1ccc(-c2csc(NC3=NCCC3)n2)cc1	Shiga inhibitor 109, Cycloheximide cs 21 (no result: NS1 function inh)
COc1ccc(N2C(=O)CC(NNC(=O)c3ccc(Br)s3)C2=O)cc1 (centres undefined)	none
O=C(CSc1nnc(-c2ccncc2)o1)Nc1ccccc1C(F)(F)F	none (no result: FBPA Giardia inh)
CCOc1ccccc1NC(=O)CSc1ccc([N+](=O)[O-])cc1	none (no result: NS1 function inh)
Cc1ccc(NC(=O)CCCc2c[nH]c3ccccc23)nc1	none
CC(=O)Oc1ccc2c(=O)c(Oc3ccccc3[N+](=O)[O-])coc2c1	none
O=C(Nc1ccc(Cl)cc1)c1ccc2snnc2c1	Shiga inhibitor 38, Cycloheximide cs 37
CC(SC1=NCCS1)C(=O)Nc1nnc(-c2ccc(Br)cc2)s1 (centres undefined)	Shiga inhibitor 38, Cycloheximide cs 21
COC(=O)c1ccc(NC(=O)c2cc3sccc3n2C)cc1	Shiga inhibitor 121.7, Cycloheximide cs 39.7 (no result: FBPA Giardia inh)
COc1ccc(-c2cc(C(=O)Nc3ccccc3SC)no2)cc1	none
Cc1ccc(/C=C/C2=NN(Cc3ccccc3)C(=O)CC2)cc1	none
Cc1nnc(Nc2ccc(S(N)(=O)=O)cc2)c2ccccc12	none (no result: Shiga inhibitor)
CCc1ccc(C(=O)NCc2cnn(C)c2)s1	Shiga inhibitor 37 (no result: NS1 function inh)
CCOc1ccc(/C(O)=C2/C(=O)C(=O)N(CCOCCO)C2c2ccccc2)cc1 (centres undefined)	Cycloheximide cs 18.1
Cc1cc(C)c2c(-c3ccc(-c4ccc(C(F)(F)F)cc4)cc3)cc(=O)oc2c1	none (no result: LmPK inhibitor, NS1 function inh)
c1csc(-c2ccn[nH]2)c1	Cycloheximide cs 13.1
Cc1cc(NC(=O)c2noc3c2CCCC3)no1	Shiga inhibitor 31, Cycloheximide cs 22
CCOC(=O)N1CCC(NC(=O)c2cc(COc3ccccc3SC)on2)CC1	Cycloheximide cs 26.6
O=C(NC(=S)Nc1ccccn1)c1ccc(-c2ccccc2)cc1	Shiga inhibitor 127, Cycloheximide cs 63 (no result: FBPA Giardia inh)
